Screening results from PubChem.
CHT allo act – allosterically activates the human high affinity choline transporter; CHT-expressing cells, membrane potential dye, choline EC20; active compounds read high; LV-AA mutant CHT in HEK293 cells; actives 0.49% (n = 310,000); AID 488977; Q9GZV3; B-score at 10 µM;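 active = initial fluorescence not abnormally high and integrated response B-score, plate-corrected, over 3 SD above library mean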
Target sequence (Q9GZV3 whole entry, looked up): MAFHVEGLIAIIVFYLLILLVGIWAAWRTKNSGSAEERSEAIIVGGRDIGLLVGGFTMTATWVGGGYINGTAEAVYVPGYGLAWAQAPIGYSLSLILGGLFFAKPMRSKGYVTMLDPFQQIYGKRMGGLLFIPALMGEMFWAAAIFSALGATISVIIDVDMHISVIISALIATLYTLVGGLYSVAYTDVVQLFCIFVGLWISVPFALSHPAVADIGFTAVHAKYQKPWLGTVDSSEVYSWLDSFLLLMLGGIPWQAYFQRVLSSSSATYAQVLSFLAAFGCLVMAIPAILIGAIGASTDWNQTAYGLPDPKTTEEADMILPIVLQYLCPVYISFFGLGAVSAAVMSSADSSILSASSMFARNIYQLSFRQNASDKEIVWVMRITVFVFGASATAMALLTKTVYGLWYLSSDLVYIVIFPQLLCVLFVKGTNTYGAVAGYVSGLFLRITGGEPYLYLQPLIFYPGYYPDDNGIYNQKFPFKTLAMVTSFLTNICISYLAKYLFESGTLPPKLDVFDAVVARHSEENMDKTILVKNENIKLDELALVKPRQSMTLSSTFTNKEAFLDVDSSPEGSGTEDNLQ
PGE2 EP2 inh – inhibitors of human EP2 prostaglandin E2 receptor; C6 glioma cells expressing human EP2, cAMP TR-FRET; cells stimulated with saturating PGE2; inhibition, % at 25 µM; actives 0.52% (n = 260,000);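 active = percent inhibition above 40 after rounding to a whole number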;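 note: rat C6 glioma host cells with rolipram phosphodiesterase inhibitor present; the protocol text gives 20 µM as final concentration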
EP2 modulator – modulators of human EP2 prostaglandin E2 receptor | P43116 | EP2-expressing cells, cAMP HTRF FRET, PGE2 co-stimulation | induction, % at 25 µM | actives 0.83% (n = 260,000);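 active = compounds whose cAMP rise, as percent of the full-agonist control response, exceeds 60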;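 note: rat C6 glioma line stably carrying human EP2 under a CMV promoter; the protocol text gives 20 µM as final concentration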
CHT inh – inhibits the human high affinity choline transporter; Q9GZV3; CHT-expressing cells, membrane potential dye, choline response; active compounds read low; B-score at 10 µM; actives 0.86% (n = 310,000); AID 488975;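 active = B-score over 3 SD under the library average, and starting fluorescence ratio not unusually high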;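 note: choline stimulus applied at its EC90 after an EC20 pre-addition; B-score computed on integrated fluorescence ratio after choline addition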
CHT block conf – human CHT inhibition, confirmatory screen. actives 70% (n = 2,400). CHT-expressing cells, choline membrane potential dye; LV-to-AA substituted CHT, HEK293 cells. AID 493221. shares compounds with CHT inh. CHT activity remaining % of control (active compounds read low), % at 10 µM;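 active = choline transporter activity left, mean of duplicates at 10 µM, below buffer-only control mean minus 3 SD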;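 note: depolarization triggered by choline at its EC90 following an EC20 pre-addition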
HEK293 MPD ctr – counter-screen for CHT inhibitors: effect in parental HEK293 cells; actives 4% (n = 2,400); membrane potential dye, choline response; active = decrease or increase beyond buffer ±3SD; shares compounds with CHT inh; membrane potential ratio readout (active if shifted either direction beyond buffer ±3SD; no single direction) at 10 µM; AID 493222;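 note: parental cells lack the transporter so any hit is non-specific; ratio is peak minus trough fluorescence over baseline after EC90 choline challenge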
CHT activ conf – confirmation of human choline transporter (CHT) activators; shares compounds with CHT allo act; CHT-expressing cells, membrane potential dye fluorescence (FDSS); % of choline EC20–EC90 response window; HEK293 expressing CHT LV-AA mutant; choline added at its EC20; activation, % at 10 µM; actives 91% (n = 2,500);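 active = primary screen active, with duplicate mean activation above negative control mean plus 3 SD, cut at about 11% in these data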
HEK293 MP dye – counter-screen for CHT activators: effect in parental HEK293 cells. actives 62% (n = 2,500). shares compounds with CHT allo act. ratio readout change at 10 µM, hits read low. AID 623908. membrane potential dye fluorescence (FDSS); measured after EC20 choline addition;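 active = duplicate-averaged ratio beyond 3 SD from buffer wells, up or down, though filed actives are nearly all decreases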
Numbers stand for hits; – = inactive; · = no result shown; ! = not confirmed by another sample. This is a sample that favours compounds with a hit; in the whole collection about 2% have one here.

SMILES	CHT allo act	PGE2 EP2 inh	EP2 modulator	CHT inh	CHT block conf	HEK293 MPD ctr	others
Brc1ccc2c(c1)C(OC1CN3CCC1CC3)c1ccccc1CS2 (stereo not given)	–	–	–	-6.5	34%	–
Clc1cc(I)cc(Cl)c1NC1=NCCN1	–	–	–	-7	6.0%	–
CC(C)OCCCNC(=O)c1c(N)n(CC2CCCO2)c2nc3ccccc3nc12 (stereo not given)	–	–	·	-5.1	–	–
O=C(Cc1csc(-c2ccccc2F)n1)N1CCCCC1CN1CCCCC1 (stereo not given)	·	–	–	·	·	·
O=C(CN1C2CCC1CC(O)(c1ccco1)C2)Nc1ccccn1 (stereo not given)	·	·	–	·	·	·
COc1cccc(C2(O)CCN(CCNC(=O)c3ccc(N(C)C)cc3)CC2)c1	·	–	–	·	·	·
CCOc1cc2c(cc1OCC)-n1cccc1C(c1cc(C)c(OC)cc1C)NC2 (stereo not given)	–	·	·	-5	–	–
CC1CCCCC1NC(=O)CN1C2CCC1CC(O)(c1nccn1C)C2 (stereo not given)	·	·	–	·	·	·
CC(C)OC(=O)c1c(N)n(CC2CCCO2)c2nc3ccccc3nc12 (stereo not given)	–	–	–	–	·	·
Oc1ccc(-[n+]2c(-c3ccccc3)cc(-c3ccccc3)cc2-c2ccccc2)cc1	9.8	·	·	–	·	·	CHT activ conf=80;HEK293 MP dye=-26
CC(=O)[C@H]1CCC2C3CC[C@H]4C[C@H](O)CC[C@]4(C)C3CC[C@@]21C (stereo not given in full)	·	–	–	·	·	·
CC(=O)OCC[N+](C)(C)C	–	–	–	-7.5!	25%	–
OCC[N+]12CCC(CC1)C(C(O)(c1ccccc1)c1ccccc1)C2 (stereo not given)	–	–	–	–	·	·
C[n+]1c(-c2ccccc2)cc(-c2ccc(O)cc2)cc1-c1ccccc1	7	–	–	–	·	·	CHT activ conf=55;HEK293 MP dye=-58
CC1=NCCc2c1[nH]c1cc(O)ccc21	–	–	–	–	·	·
CCCC(=O)NC(Oc1ccccc1Cl)C(Cl)(Cl)Cl (stereo not given)	–	–	–	-5	–	–
C/C1=C\[C@@H](C)C/C=C/[C@H]2[C@@H]3O[C@]3(C)[C@@H](C)[C@H]3[C@H](Cc4c[nH]c5ccccc45)NC(=O)[C@]32C(=O)/C=C/C(=O)[C@@H]1O	–	–	–	–	·	·
Cn1ccnc1C1(O)CC2CCC(C1)N2CC(=O)Nc1ccc(N2CCCC2)cc1 (stereo not given)	·	·	–	·	·	·
O=C1NC(=O)N(c2ccc(Cl)cc2)C(=O)/C1=C/c1coc2ccc(O)cc2c1=O	–	–	–	-5.9	59%	–
CCCCn1c(O)c(C(CC)=NC(C)c2ccccc2)c(=O)[nH]c1=O (stereo not given)	–	–	–	–	·	·
CC1=CC2/C=C(\C)CCC(O)C(O)/C=C/C(=O)C23C(=O)NC(CC(C)C)C3C1C (stereo not given)	–	–	–	-6.5	24%	–
C#CCOc1ccc(CN2C3CCC2CC(O)(c2ccccc2F)C3)cc1OCC (stereo not given)	·	–	–	·	·	·
COC(=O)C1=C(c2cc3ccccc3o2)C[C@@H]2CC[C@H]1N2C(=O)N1CCCC1	–	–	·	-6.2	65%	–
Nc1c(C(=O)OC2CCCCC2)c2nc3ccccc3nc2n1CC1CCCO1 (stereo not given)	–	·	·	-8.6	51%	–
Cc1cccc(C2=NCC(=O)N(CC(=O)N3CCOCC3)c3sccc32)c1	·	–	–	·	·	·
SMILES	CHT allo act	PGE2 EP2 inh	EP2 modulator	CHT inh	CHT block conf	HEK293 MPD ctr	others
O=C([O-])c1ccc(-[n+]2c(-c3ccccc3)cc(-c3ccccc3)cc2-c2ccccc2)cc1	–	·	·	–	·	·
COc1ccc2c3c([nH]c2c1)C(C)=NCC3	–	–	–	–	·	·	CHT activ conf=33;HEK293 MP dye=-43
Cc1cc(C)c2c(ccc3cccc[n+]32)c1	6.3	·	·	–	·	·	CHT activ conf=72;HEK293 MP dye=-55
O=C(C[N+]12CCC(CC1)C(C(O)(c1ccccc1)c1ccccc1)C2)c1ccc(Br)cc1 (stereo not given)	–	–	–	–	·	·	CHT activ conf=30;HEK293 MP dye=-22
C[N+](C)(C)CCOC(=O)CBr	–	–	–	-8	-8.4%	–
O=C1CC2OCC=C3CN4CC[C@]56c7ccccc7N1C5[C@H]2[C@H]3CC46 (stereo not given in full)	·	–	–	·	·	·
CCOc1cc2c(cc1OCC)-n1cccc1C(c1ccc(C)cc1C)NC2 (stereo not given)	–	·	·	–	·	·
CCCNC(=O)c1c(N)n(CC2CCCO2)c2nc3ccccc3nc12 (stereo not given)	–	–	–	–	·	·
CNC(=O)OCC[N+](C)(C)C	·	–	–	·	·	·
CCC(=NCCc1c[nH]c2ccccc12)c1c(O)n(C)c(=O)n(C)c1=O	–	–	–	-5.7	–	–
CC(C)c1cc2c(c(O)c1O)[C@@]1(C(=O)O)CCCC(C)(C)C1CC2 (stereo not given in full)	·	–	–	·	·	·
CC[n+]1c(/C=C/N(C)c2ccccc2)sc2ccc(Cl)cc21	–	–	–	–	·	·	CHT activ conf=15;HEK293 MP dye=-39
COc1ccc(C2(O)CC3CCC(C2)N3CC(C)(C)CN2CCOCC2)cc1 (stereo not given)	·	–	–	·	·	·
NC(N)=Nc1ccc2[nH]c3c(c2c1)C[C@@]1(O)[C@H]2Cc4ccc(O)c5c4[C@@]1(CCN2CC1CC1)[C@H]3O5	8.3	–	–	–	·	·	CHT activ conf=12;HEK293 MP dye=-33
O=C(CN1C2CCC1CC(O)(c1ccc(F)cc1)C2)Nc1ccc(F)cc1 (stereo not given)	·	–	–	·	·	·
O=c1cccc2n1CC1CC2CN(Cc2cccc(Cl)c2Cl)C1 (stereo not given)	–	–	–	-5.4	65%	–
CCn1nc(CC(=O)N2CCN(Cc3ccco3)C[C@@H]2C(C)C)c2ccccc2c1=O	·	·	–	·	·	·
C=CCn1c(O)c(C(CC)=NC(C)c2ccccc2)c(=O)[nH]c1=O (stereo not given)	–	–	–	-5	49%	–
CCOc1cc(/C=C2/C(=O)NC(=O)N(c3ccc(CC)cc3)C2=O)ccc1OC(=O)c1cccs1	–	–	–	-6.6	59%	–
C[C@]12CC[C@H](O)C[C@@H]1CC[C@@H]1[C@@H]2CC[C@]2(C)[C@@H](C(=O)O)C[C@@H]12	–	·	·	-14	–	–
Cc1ccc(-c2cc(-c3ccccc3)cc(-c3ccccc3)[n+]2-c2ccccc2C(=O)O)cc1	–	·	·	–	·	·
